Results reported in publication PMC5540273 (PLoS ONE, 2017).
pKd: −log10 of the molar value.

Experiments:
[1] = tested on: RIPK1
[2] = tested on: ROCK2
[3] = tested on: RPS6KA4(Kin.Dom.1-N-terminal)
[4] = tested on: T1, RSK1(Kin.Dom.2-C-terminal)
T1 construct: gene RPS6KA1

[5] = tested on: T2, RSK2(Kin.Dom.2-C-terminal)
T2 construct: gene RPS6KA3

[6] = tested on: T3, RSK4(Kin.Dom.1-N-terminal)
T3 construct: gene RPS6KA6

[7] = tested on: SRPK1
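Further: kd values determined as follow-up on hits from a single-replicate KINOMEscan panel screen.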

Nc1ncnc2occ(-c3ccc4c(c3)CCN4C(=O)Cc3cc(F)ccc3F)c12 [GSK2645446]
pKd [1]: 6.39

c1ccc(-c2ccnc3[nH]ccc23)cc1 [SB-693578]
pKd [2]: 6.28

Cc1nccc(-c2c(-c3ccc(F)cc3)ncn2CCCN2CCOCC2)n1.Cl [SB-282975]
pKd [3]: < 5.00

O=C1NC(=O)C(c2ccc(Cl)cc2)=C1Nc1cccc(Cl)c1 [SB-317651]
pKd [3]: < 5.00

NS(=O)(=O)c1cccc(N/C=C2\C(=O)Nc3ccc(S(=O)(=O)Cc4c(Cl)cccc4Cl)cc32)c1 [GSK398099]
pKd [4]: < 5.00

Cn1cnc2c(N)ncnc21 [SKF-97623]
pKd [4]: < 5.00

COc1ccc(Nc2nccc(N3CCC(NC(=O)C(C)c4ccc(Cl)cc4)CC3)n2)cc1 (stereo not drawn) [GSK1379812]
pKd [5]: < 5.00

O=C(Nc1n[nH]c2nc(-c3cccs3)c(Br)cc12)C1CC1 [SB-735297]
pKd [6]: 5.42

Cn1cncc1C(=O)NC1CCN(c2ccnc(Nc3ccc(F)cc3)n2)C1 (stereo not drawn) [GSK1379717]
pKd [7]: < 5.00
